We go through twelve compounds from PubChem BioAssay (NCI).

This is part of a sample that, as a whole, favours compounds with a hit. Of some 83,000 tested, about 20% had one in any assay.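 Values shown are percent growth following 48 h exposure of cells in 96-well plates to a single concentration of compound; below 10 was considered active.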 A number with no mark means an inactive call. Calls of active or inactive are those of the source.

Holding throughout (experiment): NCI-60 one-dose screen, 48 h (100 = growth as untreated, 0 = no growth, -100 = all killed)
Common to all, as to details: 10 µM unless noted

Assay [1] relates to SK-MEL-2 melanoma.
The test system of assay [2] is EKVX NSCLC.
The test system of assay [3] is SN12C renal.
The test system of assay [4] is UO-31 renal.
In assay [5] the test system is TK-10 renal.
The test system of assay [6] is ACHN renal.
In assay [7] the test system is CAKI-1 renal.
In assay [8] the test system is A498 renal.
Assay [9] has as its system CCRF-CEM leukemia.
The subject of assay [10] is MOLT-4 leukemia.

On to `O=C(OCc1ccc2c(Cl)cc(Cl)c(O)c2n1)N1CCN(C(=O)c2cc3cc(F)ccc3[nH]2)CC1`, for which the growth in assay [1] is 22.9%; in assay [2] it was 94.5%; in [3] it was 30.1%; in [4], 33.4%; in [5], 63.7%; in assay [6], 26.7%. The growth in assay [7] was 14.8%; in [8], -13.1% (active); in assay [9] it was 13.4%; in assay [10] it was 17.3%.
For the compound `CC1(C)C(=NO)C(C)(C)C1=NO`, the growth in assay [1] is 117%; in assay [2] it was 114%; in [3] it was 110%; in [4], 104%; in [5] it was 104%; in [6] it was 112%. Moreover, the growth was 109% in assay [7], 109% in [8], 7.92% (active) in [9] and 8.62% (active) in assay [10].
On to `CC(=O)OC[C@]12CC[C@@H]([C@@H](C)C(N)=O)[C@@H]1[C@H]1CC[C@@H]3[C@@]4(C)CC[C@H](OC(C)=O)C(C)(C)[C@@H]4CC[C@@]3(C)[C@]1(C)CC2`, for which the growth was -77.6% [100 µM] (active) in [1]; -25.2% [100 µM] (active) in [2]; -91.6% [100 µM] (active) in [3]; -97.5% [100 µM] (active) in assay [4]; -35.4% [100 µM] (active) in assay [5]; -75.7% [100 µM] (active) in [6]. In addition, the growth in assay [7] is -45.8% [100 µM] (active); in assay [8], -81.7% [100 µM] (active); in assay [9], -12.4% [100 µM] (active); in assay [10], -29.1% [100 µM] (active).
Turning to `C=C(C)[C@@H]1CC[C@]2(C)[C@H](C(=O)C=C3[C@@H]4C[C@](C)(C(=O)N5CCN(C)CC5)CC[C@]4(C)CC[C@]32C)[C@@]1(C)CCC#N`, the growth in [1] was -78.6% [100 µM] (active); in assay [2] it was -20.8% [100 µM] (active); in [3], -86.9% [100 µM] (active); in [4], -100% [100 µM] (active); in assay [5], -87.8% [100 µM] (active); in [6], -93.7% [100 µM] (active). Further, the growth in assay [7] is -96.2% [100 µM] (active); in assay [8], -73.7% [100 µM] (active); in assay [9] it was -34% [100 µM] (active); in assay [10], -45.9% [100 µM] (active).
Consider `O=C(CSc1nccc(Nc2ccc(S(=O)(=O)Nc3ccccn3)cc2)n1)c1ccc(Cl)cc1`, for which the growth is 97.8% in [1]; 101% in assay [2]; 90.7% in assay [3]; 71.3% in [4]; 109% in [5]; 89.8% in assay [6]. Moreover, the growth in assay [7] is 83%; in assay [8] it was 115%; in assay [9], -44.8% (active); in [10] it was 81.4%.
`C=C(C)[C@@H]1CC[C@]2(C)[C@H](CC[C@@H]3[C@@H]([C@@](C)(O)CCC=C(C)C)CC[C@]32C)[C@@]1(C)CCC(=O)N1CCN(C)CC1`: the growth in assay [1] was -88.5% [100 µM] (active); in [2], -66.4% [100 µM] (active); in assay [3] it was -95.6% [100 µM] (active); in assay [4], -100% [100 µM] (active); in assay [5], -79.3% [100 µM] (active); in [6] it was -100% [100 µM] (active). For the same compound, the growth in assay [7] was -90.7% [100 µM] (active); in [8], -96% [100 µM] (active); in [9], -27.6% [100 µM] (active); in assay [10], -41.2% [100 µM] (active).
With `Cc1ccc2c(c1)C(C)Cc1c(Cl)ncnc1N2C` (stereo not given), the growth in assay [1] was -21.4% (active); in assay [2] it was 22.2%; in [3] it was 32.8%; in assay [4], 18%; in assay [5], 18.3%; in [6] it was 32%. Also, the growth is 31% in assay [7], -19.2% (active) in assay [8], 49.7% in assay [9] and 13.6% in [10].
On to `C=C(C)[C@@H]1CC[C@]2(C(=O)NCCNCCNCCN)CC[C@]3(C)[C@H](CC[C@@H]4[C@@]5(C)CC[C@H](O)C(C)(C)[C@@H]5CC[C@]43C)[C@@H]12`, for which the growth was -65.4% [100 µM] (active) in [1]; -11.4% [100 µM] (active) in assay [2]; -53.7% [100 µM] (active) in [3]; -100% [100 µM] (active) in [4]; -67.3% [100 µM] (active) in [5]; -100% [100 µM] (active) in assay [6]. For the same compound, the growth in assay [7] is -93.6% [100 µM] (active); in assay [8] it was -32.6% [100 µM] (active); in [9], 5.18% [100 µM] (active); in [10], 1.18% [100 µM] (active).
Turning to `CC(C)[C@H]1CCC2=C3CC[C@]45OC(=O)[C@@]6(CCC(C)(C)C[C@H]64)CC[C@@]5(C)[C@]3(C)CC[C@@]21C`, the growth was 74.9% [100 µM] in [1]; 88.3% [100 µM] in assay [2]; 70.6% [100 µM] in assay [3]; 67.9% [100 µM] in assay [4]; 101% [100 µM] in assay [5]; 72.4% [100 µM] in [6]. The growth in assay [7] was 53.7% [100 µM]; in [8], 103% [100 µM]; in assay [9] it was 49.7% [100 µM]; in [10], 26.5% [100 µM].
`Cn1cc(-c2noc(C(=O)c3cn(C)c4ncc(Br)cc34)n2)c2ccccc21`: the growth in assay [1] is 95.4%; in assay [2] it was 85.5%; in [3], 94.8%; in assay [4], 79.3%; in assay [5] it was 107%; in assay [6], 102%. Also, the growth in assay [7] was 89.5%; in assay [8] it was 75.3%; in [9], -49.1% (active); in assay [10] it was 105%.
As to `CC1(C)C(=O)/C(=C\c2ccco2)C[C@]2(C)[C@H]3CC=C4[C@@H]5C[C@](C)(C(=O)O)CC[C@]5(C)CC[C@@]4(C)[C@]3(C)CC[C@@H]12`, the growth is -57.5% [100 µM] (active) in assay [1]; -71.4% [100 µM] (active) in assay [2]; -50.8% [100 µM] (active) in [3]; -95.5% [100 µM] (active) in [4]; -46.1% [100 µM] (active) in assay [5]; -79.9% [100 µM] (active) in assay [6]. The growth in [7] was -66.6% [100 µM] (active); in assay [8], -89.2% [100 µM] (active); in assay [9] it was -22.7% [100 µM] (active); in assay [10], -21% [100 µM] (active).
In the case of `Cc1cc(C)nc(SCC(=O)Nc2cccc(N=Cc3ccccc3O)c2)n1`, the growth in [1] is 114%; in [2], 97.9%; in assay [3] it was 96.5%; in assay [4] it was 76.7%; in [5], 106%; in [6] it was 99.2%. Also, the growth in assay [7] is 81.4%; in [8] it was 82.5%; in assay [9], 88.6%; in assay [10], 98.9%.
